Out of some 48,000 compounds screened, about 13,000 (27%) showed an effect of 50% or more. Some of the results follow.

The experiment has as its system Wolbachia pipientis. As to the kind of experiment: Anti-Wolbachia Cell-Based Screen. It counts as functional. The arrangement: scale not given: in the data most compounds retested in dose-response had high values. Particulars: 5 µM.
With `COc1ccc(CN2CC[C@H](NC(C)=O)[C@@H](O)CC2)c(OC)c1`, the “Percent Effect” value was determined as -2.423%.

As for `CC1CCN(C(=O)c2cnc3cc(C(=O)N(C)C)n(C)c3c2)CC1`, the “Percent Effect” value is recorded as 124.9%.

For the compound `Cc1nccn1-c1ccc(NC(=O)C2CCCN2Cc2c[nH]cn2)cc1` (stereo unspecified), the “Percent Effect” value was 1.287%.

As for `CCC1c2ccccc2CCN1C(=O)c1ccc(OC)nn1` (stereo unspecified), the “Percent Effect” value is -4.117%.

As to `CCCOC1CCCN(Cc2nc(-c3cccs3)oc2C)C1` (stereo unspecified), the “Percent Effect” value is on record as 5.158%.

With `CS(=O)(=O)NCCC(=O)NC1CCc2nccn2C1` (stereo unspecified), the “Percent Effect” value is on record as -6.555%.

Turning to `Cc1n[nH]c(CCC(=O)N2CCOC(Cc3ccccc3)C2)c1C` (stereo unspecified), the “Percent Effect” value was 0.4396%.

`CCN(C)c1ncnc2c1CCN(CC1CCOC1)CC2.O=C(O)C(F)(F)F` (stereo unspecified): the “Percent Effect” value worked out at -11.17%.

`COCC1CN(C(=O)c2cccc(C)n2)Cc2nccn2C1.O=C(O)C(F)(F)F` (stereo unspecified): the “Percent Effect” value is on record as -3.838%.

For `O=C(O)c1cn(CC2CCCN(c3cnc4ccccc4n3)C2)nn1` (stereo unspecified), the “Percent Effect” value is 0.3718%.

`CN(Cc1ccc(F)cc1)CC1(O)CCN(C(=O)c2ccsc2)C1` (stereo unspecified): the “Percent Effect” value is reported as 101.4%.

For the compound `Cc1csc(NC(=O)CN(C)CC2CCCN2c2cccnn2)n1` (stereo unspecified), the “Percent Effect” value was 8.253%.

For the compound `Cc1nccn1CCC1CCCCN1Cc1ccc2c(c1)OCCO2` (stereo unspecified), the “Percent Effect” value came to 18.54%.

On to `COC(=O)CC1CCCCN1CC(=O)Nc1cc(F)ccc1F` (stereo unspecified), for which the “Percent Effect” value is 97.72%.

Regarding `CN1N=C(C(=O)N2CCCCC2)S(=O)(=O)c2ccccc21`, the “Percent Effect” value is 9.429%.

With `Cc1nc(-c2ccccc2)n(CC(=O)N(C(C)C)C(C)C)n1`, the “Percent Effect” value was 7.414%.

Consider `CC(C)c1cc(C(=O)NCCn2nnc3ccccc32)no1`, for which the “Percent Effect” value was -3.58%.

Turning to `CCCNC(=O)NC(=O)CNC(C)(C)c1ccc2c(c1)OCO2`, the “Percent Effect” value worked out at 110.6%.

On to `Cc1cccc(-c2[nH]ncc2CNCC2CCN(CC(C)O)CC2)c1` (stereo unspecified), for which the “Percent Effect” value is -2.172%.

As to `CCc1nc(C2CCCN2CC(=O)Nc2nncs2)no1` (stereo unspecified), the “Percent Effect” value is recorded as -0.024%.

`Cc1nc(C)n(CC2CCCN2CC(=O)Nc2ccnn2C(C)C)n1` (stereo unspecified): the “Percent Effect” value amounted to -5.093%.

For `Cn1cc(CN2CCc3ncnc(N4CCOCC4)c3CC2)cn1.O=C(O)C(F)(F)F.O=C(O)C(F)(F)F.O=C(O)C(F)(F)F`, the “Percent Effect” value worked out at -9.324%.

Take `O=C(COCC(F)(F)F)Nc1nncs1`: the “Percent Effect” value was 9.109%.

Consider `CN(C)C(=O)Cc1ccc(NC(=O)NC2CCCC2)cc1`, for which the “Percent Effect” value is reported as 20.91%.

With `CN(Cc1ccc(Cl)s1)C(=O)CN1CC(n2cccn2)C1`, the “Percent Effect” value was -39.44%.

For the compound `Cc1cc(C)nc(N2CCC(c3cncc(-n4ccnc4)n3)CC2)n1`, the “Percent Effect” value is given as 132.5%.

With `CCNC(=O)[C@@H]1CCCN1[C@@H](C(=O)NC)c1ccccc1OC.Cl`, the “Percent Effect” value is on record as 2.638%.

As for `CCOc1cccc(CCNC(=O)NC2CCc3[nH]ncc3C2)n1` (stereo unspecified), the “Percent Effect” value is 4.598%.

For the compound `Cc1cccc(C(=O)NCc2ccnc(N(C)C)c2)n1`, the “Percent Effect” value is recorded as -3.78%.

Regarding `COCCN(C(=O)c1cc(C)no1)c1ccc(C#N)cc1`, the “Percent Effect” value is -3.36%.

Turning to `O=C(NCC(O)c1cccc(F)c1)C1CCN(C2CCCCC2)CC1` (stereo unspecified), the “Percent Effect” value was -12.87%.

On to `CCc1ccc(C(=O)N2CCC(c3nncn3CC)CC2)o1`, for which the “Percent Effect” value is listed as 130.6%.

`OCC(O)CSCc1ccc(Cl)cc1Cl` (stereo unspecified): the “Percent Effect” value is -1.817%.

With `Cl.c1cc(CNCc2ccc(Cn3cncn3)cc2)c2c(c1)OCCO2`, the “Percent Effect” value was 98.52%.

Consider `COC(=O)CCNC(=O)c1coc(COc2ccc(F)cc2)n1`, for which the “Percent Effect” value is -5.567%.

For `COC(=O)CCN(CC1CCOC1)C1CC1` (stereo unspecified), the “Percent Effect” value was -6.747%.

In the case of `COc1cccc(CN2CC(O)CN(C(=O)C(C)(C)C)CC2=O)c1OC` (stereo unspecified), the “Percent Effect” value was 116.9%.

Take `COc1ccc(C(=O)NS(=O)(=O)c2ccc(C#N)cc2C(F)(F)F)cc1`: the “Percent Effect” value was -4.886%.

Take `Cc1cnccc1N1CCN(C[C@]2(O)CCCN3CCCC[C@@H]32)CC1`: the “Percent Effect” value was -12.63%.

Consider `CCn1ncc2c1C(COC)CN(Cc1ccco1)C2` (stereo unspecified), for which the “Percent Effect” value is on record as 102.5%.

For `COc1ncccc1NC(=O)N1CCC(CNC(C)=O)CC1`, the “Percent Effect” value is given as 2.478%.

As for `COc1cc(-c2nc(N)n[nH]2)cc(OC)c1OC`, the “Percent Effect” value turned out to be 107.9%.

Consider `CCc1nc(C)sc1CN1C[C@@H](C)[C@@](C)(O)C1`, for which the “Percent Effect” value came to 98.2%.

Consider `N[C@H]1CN(Cc2cnc(N3CCCC3)nc2)C[C@@H]1C1CC1`, for which the “Percent Effect” value is recorded as -16.17%.

As for `CN(Cc1nnc2ccccn12)C(=O)NC1CCCCC1`, the “Percent Effect” value is given as -15.02%.

Regarding `Cc1cnn(CCNCC(=O)Nc2ccc(Cl)cn2)c1`, the “Percent Effect” value turned out to be 6.715%.

Regarding `CC(C)NC(=O)[C@@H]1C[C@@H](N)CN1C(=O)c1cc2c([nH]c1=O)CCCC2`, the “Percent Effect” value was 7.662%.

Turning to `CCc1nc(C)c(CN2CCN(c3ncnc4scc(C)c34)CC2)[nH]1`, the “Percent Effect” value was -4.164%.

For `CN(C)Cc1nc(C(C)(C)NC(=O)C2CC(=O)N(CC3CC3)C2)no1` (stereo unspecified), the “Percent Effect” value is -8.829%.

As for `CCCC1c2cccn2CCN1C(=O)Cn1cnc2sc(C)cc2c1=O` (stereo unspecified), the “Percent Effect” value is listed as 146.6%.

Regarding `Cc1cnnn1Cc1nnn2c1CN(Cc1ccccn1)CCC2.O=C(O)C(F)(F)F`, the “Percent Effect” value is listed as -8.238%.

Values taken from ChEMBL document CHEMBL3988442, “University of Dundee, Small-Polar-MMV Screening Library” (2021).
